Drawing on PMC7862700, “An all-to-all approach to the identification of sequence-specific readers for epigenetic DNA modifications on cytosine”, this text covers binding signal for 7 sequences.

Holding throughout (experiment): DAPPL (digital affinity profiling via proximity ligation, sequencing); 10 mM Tris-HCl pH 7.5, 50 mM NaCl, 1 mM DTT, 4% glycerol, room temperature, 30 min; GST-TFs on glutathione beads, 16-mer random dsDNA library, 0.1% formaldehyde crosslink after washing; high values mean tight binding
Holding throughout (settings): protein: recombinant; tags: N-terminal GST; dsDNA, one strand shown

Experiment [1] addresses T1, FLI1 (Homo sapiens, UniProt Q01543 1-452).
T1 sequence: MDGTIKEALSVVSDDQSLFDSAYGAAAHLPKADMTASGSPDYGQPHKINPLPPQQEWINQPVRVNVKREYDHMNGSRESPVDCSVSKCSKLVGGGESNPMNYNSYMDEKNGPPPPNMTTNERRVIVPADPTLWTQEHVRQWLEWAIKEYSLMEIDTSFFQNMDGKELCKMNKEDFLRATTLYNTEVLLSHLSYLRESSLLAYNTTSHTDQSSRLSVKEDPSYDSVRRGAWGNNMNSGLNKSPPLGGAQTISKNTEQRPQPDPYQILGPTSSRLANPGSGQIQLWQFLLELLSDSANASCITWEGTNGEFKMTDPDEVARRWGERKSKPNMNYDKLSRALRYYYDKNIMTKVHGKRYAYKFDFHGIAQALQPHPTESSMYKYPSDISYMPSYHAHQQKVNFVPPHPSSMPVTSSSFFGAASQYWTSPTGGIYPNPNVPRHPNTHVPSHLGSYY
Put shortly: (§1)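 Pools of DNA-barcoded human transcription factors, expressed in yeast as GST fusions on glutathione beads and combined with a tag-only sample, were incubated with 200 nmole of a 16-mer random double-stranded DNA library. Incubation took 30 min at room temperature in Tris/NaCl/DTT/glycerol buffer and was followed by washing, 0.1% formaldehyde crosslinking, proximity ligation (BsaI/T4 ligase, 1 h, 37 °C), PCR amplification and sequencing on an Illumina NextSeq500. Binding signal is the ratio of a hexamer's read frequency for a factor to its frequency for the tag-only sample.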

Experiment [2] deals with T2, ELK1 (Homo sapiens, UniProt P19419 1-428).
T2 sequence: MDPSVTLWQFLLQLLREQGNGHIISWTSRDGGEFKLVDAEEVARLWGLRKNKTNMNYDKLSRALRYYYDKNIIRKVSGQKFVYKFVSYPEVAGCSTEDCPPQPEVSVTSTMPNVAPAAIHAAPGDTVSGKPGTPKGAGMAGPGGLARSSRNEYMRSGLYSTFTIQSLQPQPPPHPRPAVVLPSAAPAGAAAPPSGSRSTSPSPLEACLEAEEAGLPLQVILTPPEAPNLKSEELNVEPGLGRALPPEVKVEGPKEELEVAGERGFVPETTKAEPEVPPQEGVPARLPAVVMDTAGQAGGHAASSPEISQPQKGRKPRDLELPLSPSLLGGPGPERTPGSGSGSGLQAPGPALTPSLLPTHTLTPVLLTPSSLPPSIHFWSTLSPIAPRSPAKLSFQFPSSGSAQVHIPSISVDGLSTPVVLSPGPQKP
Put shortly:
as §1

Experiment [3] concerns the target T3, GABPA (Homo sapiens, UniProt Q06546 1-454).
T3 sequence: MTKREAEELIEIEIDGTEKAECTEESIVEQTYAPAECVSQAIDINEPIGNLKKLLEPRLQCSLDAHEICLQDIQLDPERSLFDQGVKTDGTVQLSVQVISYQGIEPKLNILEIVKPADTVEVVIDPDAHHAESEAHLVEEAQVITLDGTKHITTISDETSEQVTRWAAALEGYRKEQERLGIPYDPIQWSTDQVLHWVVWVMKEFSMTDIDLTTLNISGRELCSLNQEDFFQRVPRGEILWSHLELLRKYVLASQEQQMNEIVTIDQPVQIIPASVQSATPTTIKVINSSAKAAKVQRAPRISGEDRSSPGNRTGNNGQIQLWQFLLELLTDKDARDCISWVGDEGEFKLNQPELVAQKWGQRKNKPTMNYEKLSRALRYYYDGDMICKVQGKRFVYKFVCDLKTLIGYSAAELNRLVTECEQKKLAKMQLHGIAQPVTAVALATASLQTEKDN
Put shortly: as §1

The target in experiment [4] is T4, ERG (Homo sapiens, UniProt P11308 1-479).
T4 sequence: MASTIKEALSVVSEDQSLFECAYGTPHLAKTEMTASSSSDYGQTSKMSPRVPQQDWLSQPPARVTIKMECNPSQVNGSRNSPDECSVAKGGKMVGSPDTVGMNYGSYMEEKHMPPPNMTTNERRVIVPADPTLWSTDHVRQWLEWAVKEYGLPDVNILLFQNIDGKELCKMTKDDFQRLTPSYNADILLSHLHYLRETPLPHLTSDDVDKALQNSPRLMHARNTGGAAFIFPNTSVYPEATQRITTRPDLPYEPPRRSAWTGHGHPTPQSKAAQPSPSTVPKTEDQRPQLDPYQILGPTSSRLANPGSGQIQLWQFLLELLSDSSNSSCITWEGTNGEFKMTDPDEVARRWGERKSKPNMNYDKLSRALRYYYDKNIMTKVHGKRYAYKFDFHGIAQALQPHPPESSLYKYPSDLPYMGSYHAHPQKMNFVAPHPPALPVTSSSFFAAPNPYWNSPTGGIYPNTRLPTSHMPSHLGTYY
Put shortly: as §1

Experiment [5] has as its target ELF1 (Homo sapiens, UniProt P32519 1-619). Put shortly: as §1
The target in experiment [6] is T5, EHF (Homo sapiens, UniProt Q9NZC4 1-300).
T5 sequence: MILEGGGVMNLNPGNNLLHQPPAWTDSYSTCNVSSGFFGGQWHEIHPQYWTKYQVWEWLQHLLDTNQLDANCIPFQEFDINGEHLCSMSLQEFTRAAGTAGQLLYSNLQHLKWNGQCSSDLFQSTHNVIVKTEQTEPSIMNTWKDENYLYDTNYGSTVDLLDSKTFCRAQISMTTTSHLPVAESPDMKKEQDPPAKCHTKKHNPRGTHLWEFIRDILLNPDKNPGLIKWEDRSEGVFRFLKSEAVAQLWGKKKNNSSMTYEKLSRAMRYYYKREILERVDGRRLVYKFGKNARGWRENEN
Put shortly:
as §1

In experiment [7] the target is SPI1 (Homo sapiens, UniProt P17947 1-270). The method in brief: as §1
Experiment [8] concerns the target SPIB (Homo sapiens, UniProt Q01892 1-262). The method in brief: as §1
In experiment [9] the target is T6, ELK3 (Homo sapiens, UniProt P41970 1-407).
T6 sequence: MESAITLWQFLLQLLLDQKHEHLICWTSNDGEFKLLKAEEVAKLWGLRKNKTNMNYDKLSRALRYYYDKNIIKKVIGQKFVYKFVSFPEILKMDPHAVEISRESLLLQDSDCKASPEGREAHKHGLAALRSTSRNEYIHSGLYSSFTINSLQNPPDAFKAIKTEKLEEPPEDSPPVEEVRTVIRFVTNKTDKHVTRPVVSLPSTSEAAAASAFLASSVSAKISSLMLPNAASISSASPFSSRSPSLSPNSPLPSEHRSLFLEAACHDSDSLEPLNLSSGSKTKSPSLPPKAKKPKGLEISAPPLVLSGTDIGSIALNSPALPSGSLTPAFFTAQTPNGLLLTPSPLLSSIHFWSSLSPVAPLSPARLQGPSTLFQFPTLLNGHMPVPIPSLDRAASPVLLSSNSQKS
Put shortly: as §1

Sequence of ELF1 (P32519 whole entry): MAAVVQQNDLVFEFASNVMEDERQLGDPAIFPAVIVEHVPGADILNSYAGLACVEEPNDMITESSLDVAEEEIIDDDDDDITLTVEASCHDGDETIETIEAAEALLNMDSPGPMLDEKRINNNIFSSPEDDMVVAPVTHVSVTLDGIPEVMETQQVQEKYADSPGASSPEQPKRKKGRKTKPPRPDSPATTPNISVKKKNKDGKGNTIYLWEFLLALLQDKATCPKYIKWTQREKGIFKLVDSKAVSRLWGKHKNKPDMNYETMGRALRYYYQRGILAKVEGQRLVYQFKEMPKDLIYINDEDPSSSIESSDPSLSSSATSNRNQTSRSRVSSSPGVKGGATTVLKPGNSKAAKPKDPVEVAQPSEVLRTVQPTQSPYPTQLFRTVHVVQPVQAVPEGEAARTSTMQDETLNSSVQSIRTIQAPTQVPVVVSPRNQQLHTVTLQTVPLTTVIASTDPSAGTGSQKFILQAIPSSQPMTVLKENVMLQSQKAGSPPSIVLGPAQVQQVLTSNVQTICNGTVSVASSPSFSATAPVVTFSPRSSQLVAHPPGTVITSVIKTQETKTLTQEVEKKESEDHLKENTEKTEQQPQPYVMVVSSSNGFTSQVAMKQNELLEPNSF
Sequence of SPIB (Q01892 whole entry): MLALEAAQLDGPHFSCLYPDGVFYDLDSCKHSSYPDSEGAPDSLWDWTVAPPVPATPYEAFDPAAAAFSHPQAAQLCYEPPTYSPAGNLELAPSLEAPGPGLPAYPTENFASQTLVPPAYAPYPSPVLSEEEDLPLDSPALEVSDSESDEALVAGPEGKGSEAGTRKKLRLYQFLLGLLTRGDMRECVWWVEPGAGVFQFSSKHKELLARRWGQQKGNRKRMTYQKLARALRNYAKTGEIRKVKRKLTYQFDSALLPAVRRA

As for AATCTA, the binding signal was 1.07 fold enrichment (6-mer frequency, TF over GST control) in experiment [1]; 1.06 fold enrichment (6-mer frequency, TF over GST control) in experiment [2]; 1.05 fold enrichment (6-mer frequency, TF over GST control) in experiment [3]; 1.17 fold enrichment (6-mer frequency, TF over GST control) in experiment [4]; 1.17 fold enrichment (6-mer frequency, TF over GST control) in experiment [5]; 1.17 fold enrichment (6-mer frequency, TF over GST control) in experiment [6]. Also, the binding signal is 1.12 fold enrichment (6-mer frequency, TF over GST control) in experiment [7]; 1.17 fold enrichment (6-mer frequency, TF over GST control) in experiment [8]; 1.12 fold enrichment (6-mer frequency, TF over GST control) in experiment [9].

As to ATCTCC, the binding signal is 1.61 fold enrichment (6-mer frequency, TF over GST control) in experiment [1]; 1.5 fold enrichment (6-mer frequency, TF over GST control) in [2]; 1.56 fold enrichment (6-mer frequency, TF over GST control) in [3]; 1.51 fold enrichment (6-mer frequency, TF over GST control) in experiment [4]; 1.47 fold enrichment (6-mer frequency, TF over GST control) in experiment [5]; 1.6 fold enrichment (6-mer frequency, TF over GST control) in [6]. Also, the binding signal in experiment [7] is 1.37 fold enrichment (6-mer frequency, TF over GST control); in [8] it was 1.49 fold enrichment (6-mer frequency, TF over GST control); in experiment [9], 1.42 fold enrichment (6-mer frequency, TF over GST control).

In the case of TAACAA, the binding signal in [1] was 1.22 fold enrichment (6-mer frequency, TF over GST control); in experiment [2], 1.22 fold enrichment (6-mer frequency, TF over GST control); in [3] it was 1.14 fold enrichment (6-mer frequency, TF over GST control); in [4], 1.18 fold enrichment (6-mer frequency, TF over GST control); in [5], 1.2 fold enrichment (6-mer frequency, TF over GST control); in experiment [6], 1.19 fold enrichment (6-mer frequency, TF over GST control). Also, the binding signal in [7] was 1.14 fold enrichment (6-mer frequency, TF over GST control); in experiment [8] it was 1.13 fold enrichment (6-mer frequency, TF over GST control); in [9], 1.34 fold enrichment (6-mer frequency, TF over GST control).

Take GGTCTT: the binding signal in [1] is 1.14 fold enrichment (6-mer frequency, TF over GST control); in experiment [2], 1.11 fold enrichment (6-mer frequency, TF over GST control); in [3], 1.14 fold enrichment (6-mer frequency, TF over GST control); in experiment [4] it was 1.09 fold enrichment (6-mer frequency, TF over GST control); in experiment [5] it was 1.19 fold enrichment (6-mer frequency, TF over GST control); in experiment [6] it was 1.1 fold enrichment (6-mer frequency, TF over GST control). The binding signal is 1.18 fold enrichment (6-mer frequency, TF over GST control) in [7]; 1.23 fold enrichment (6-mer frequency, TF over GST control) in experiment [8]; 1.15 fold enrichment (6-mer frequency, TF over GST control) in [9].

Take ATTACA: the binding signal in experiment [1] is 1.14 fold enrichment (6-mer frequency, TF over GST control); in experiment [2] it was 1.13 fold enrichment (6-mer frequency, TF over GST control); in experiment [3], 1.06 fold enrichment (6-mer frequency, TF over GST control); in [4], 1.12 fold enrichment (6-mer frequency, TF over GST control); in experiment [5], 1.1 fold enrichment (6-mer frequency, TF over GST control); in experiment [6], 1.12 fold enrichment (6-mer frequency, TF over GST control). Besides, the binding signal in [7] was 1.08 fold enrichment (6-mer frequency, TF over GST control); in experiment [8] it was 1.15 fold enrichment (6-mer frequency, TF over GST control); in [9], 1.11 fold enrichment (6-mer frequency, TF over GST control).

For TTGTCT, the binding signal in experiment [1] is 1.29 fold enrichment (6-mer frequency, TF over GST control); in experiment [2] it was 1.23 fold enrichment (6-mer frequency, TF over GST control); in experiment [3], 1.33 fold enrichment (6-mer frequency, TF over GST control); in experiment [4], 1.15 fold enrichment (6-mer frequency, TF over GST control); in experiment [5], 1.27 fold enrichment (6-mer frequency, TF over GST control); in [6], 1.18 fold enrichment (6-mer frequency, TF over GST control). Moreover, the binding signal in experiment [7] was 1.19 fold enrichment (6-mer frequency, TF over GST control); in [8] it was 1.15 fold enrichment (6-mer frequency, TF over GST control); in experiment [9], 1.31 fold enrichment (6-mer frequency, TF over GST control).

Turning to TCACCT, the binding signal in experiment [1] is 1.25 fold enrichment (6-mer frequency, TF over GST control); in [2] it was 1.31 fold enrichment (6-mer frequency, TF over GST control); in experiment [3], 1.27 fold enrichment (6-mer frequency, TF over GST control); in experiment [4], 1.23 fold enrichment (6-mer frequency, TF over GST control); in [5] it was 1.2 fold enrichment (6-mer frequency, TF over GST control); in [6], 1.21 fold enrichment (6-mer frequency, TF over GST control). Besides, the binding signal was 1.21 fold enrichment (6-mer frequency, TF over GST control) in experiment [7]; 1.13 fold enrichment (6-mer frequency, TF over GST control) in experiment [8]; 1.22 fold enrichment (6-mer frequency, TF over GST control) in experiment [9].
